The supplement of paper PMC11732987, “Enantioselective OTUD7B fragment discovery through chemoproteomics screening and high-throughput optimisation” (Communications Chemistry, 2025)

How the values were obtained:
Assay in all cases: log2 ratio of Biotin-Ahx-Ub-VS probe labelling (fragment/DMSO); higher = less target engagement (more negative = stronger competition), active = hit call of the paper (q ≤ 0.05, log2 ratio ≤ -1)
Conditions in all cases: compound concentration: 200 uM; treatment time: 3 h
USP42 = target: T1, USP42 (UniProt Q9H9J4)
T1 sequence (whole entry): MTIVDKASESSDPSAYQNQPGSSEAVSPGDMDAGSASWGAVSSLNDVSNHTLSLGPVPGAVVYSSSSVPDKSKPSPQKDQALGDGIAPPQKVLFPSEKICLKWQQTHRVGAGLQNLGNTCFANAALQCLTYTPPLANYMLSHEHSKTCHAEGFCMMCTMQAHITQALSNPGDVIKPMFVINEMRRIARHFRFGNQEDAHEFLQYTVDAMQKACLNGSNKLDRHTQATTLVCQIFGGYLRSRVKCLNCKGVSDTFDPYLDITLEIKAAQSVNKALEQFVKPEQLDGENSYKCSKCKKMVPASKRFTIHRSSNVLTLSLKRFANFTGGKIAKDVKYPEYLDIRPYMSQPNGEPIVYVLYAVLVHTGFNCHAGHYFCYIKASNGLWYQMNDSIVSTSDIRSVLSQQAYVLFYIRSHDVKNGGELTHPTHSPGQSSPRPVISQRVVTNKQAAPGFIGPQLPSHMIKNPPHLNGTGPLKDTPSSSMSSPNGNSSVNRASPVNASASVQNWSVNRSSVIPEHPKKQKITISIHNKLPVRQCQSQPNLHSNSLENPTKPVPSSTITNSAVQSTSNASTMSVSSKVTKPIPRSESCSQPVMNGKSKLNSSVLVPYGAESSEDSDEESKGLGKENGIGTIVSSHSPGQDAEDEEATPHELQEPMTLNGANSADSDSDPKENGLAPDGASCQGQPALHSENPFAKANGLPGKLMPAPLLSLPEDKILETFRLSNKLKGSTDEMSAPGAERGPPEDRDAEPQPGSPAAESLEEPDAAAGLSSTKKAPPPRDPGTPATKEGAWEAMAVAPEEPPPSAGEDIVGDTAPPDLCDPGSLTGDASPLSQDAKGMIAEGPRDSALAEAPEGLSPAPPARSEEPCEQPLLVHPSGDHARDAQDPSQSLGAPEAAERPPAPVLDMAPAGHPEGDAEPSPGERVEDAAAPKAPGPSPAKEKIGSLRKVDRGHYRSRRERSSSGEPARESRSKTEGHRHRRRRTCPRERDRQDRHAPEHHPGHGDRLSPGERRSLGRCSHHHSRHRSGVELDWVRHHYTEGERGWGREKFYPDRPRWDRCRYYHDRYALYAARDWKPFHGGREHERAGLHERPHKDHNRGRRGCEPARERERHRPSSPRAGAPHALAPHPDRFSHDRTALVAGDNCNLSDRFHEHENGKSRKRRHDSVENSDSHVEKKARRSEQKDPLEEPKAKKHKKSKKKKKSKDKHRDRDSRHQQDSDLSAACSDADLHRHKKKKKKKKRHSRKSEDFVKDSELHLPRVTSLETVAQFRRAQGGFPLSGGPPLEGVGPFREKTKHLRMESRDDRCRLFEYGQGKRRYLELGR
Outline: (§1)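 Triplicate samples of HEK293T lysate, 495 µg each, received fragment at 200 µM or vehicle for 3 h, followed by Biotin-Ahx-Ub-VS (0.5 µM final) for 1 h. After NeutrAvidin enrichment of labelled DUBs and LysC/trypsin digestion, peptides were run by diaPASEF LC-MS/MS. The values are average log2 fragment/vehicle ratios from global-median-normalised Spectronaut label-free quantities, tested by unpaired t-test on proteins having ≥2 unique peptides.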

USP46 = USP46 (UniProt P62068)
Sequence of USP46 (P62068 whole entry): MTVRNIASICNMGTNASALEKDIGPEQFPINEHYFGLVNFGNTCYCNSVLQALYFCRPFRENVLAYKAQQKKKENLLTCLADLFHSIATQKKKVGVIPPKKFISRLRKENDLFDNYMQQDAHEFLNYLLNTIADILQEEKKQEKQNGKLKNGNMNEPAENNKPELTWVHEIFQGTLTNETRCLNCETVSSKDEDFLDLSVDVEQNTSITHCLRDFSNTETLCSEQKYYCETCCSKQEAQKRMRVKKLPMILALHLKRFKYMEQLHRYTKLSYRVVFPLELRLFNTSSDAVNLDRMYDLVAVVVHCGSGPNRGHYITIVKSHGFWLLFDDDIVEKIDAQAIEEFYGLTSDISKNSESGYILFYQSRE
Outline: as §1

USP47 = target: T2, USP47 (UniProt Q96K76)
T2 sequence (whole entry): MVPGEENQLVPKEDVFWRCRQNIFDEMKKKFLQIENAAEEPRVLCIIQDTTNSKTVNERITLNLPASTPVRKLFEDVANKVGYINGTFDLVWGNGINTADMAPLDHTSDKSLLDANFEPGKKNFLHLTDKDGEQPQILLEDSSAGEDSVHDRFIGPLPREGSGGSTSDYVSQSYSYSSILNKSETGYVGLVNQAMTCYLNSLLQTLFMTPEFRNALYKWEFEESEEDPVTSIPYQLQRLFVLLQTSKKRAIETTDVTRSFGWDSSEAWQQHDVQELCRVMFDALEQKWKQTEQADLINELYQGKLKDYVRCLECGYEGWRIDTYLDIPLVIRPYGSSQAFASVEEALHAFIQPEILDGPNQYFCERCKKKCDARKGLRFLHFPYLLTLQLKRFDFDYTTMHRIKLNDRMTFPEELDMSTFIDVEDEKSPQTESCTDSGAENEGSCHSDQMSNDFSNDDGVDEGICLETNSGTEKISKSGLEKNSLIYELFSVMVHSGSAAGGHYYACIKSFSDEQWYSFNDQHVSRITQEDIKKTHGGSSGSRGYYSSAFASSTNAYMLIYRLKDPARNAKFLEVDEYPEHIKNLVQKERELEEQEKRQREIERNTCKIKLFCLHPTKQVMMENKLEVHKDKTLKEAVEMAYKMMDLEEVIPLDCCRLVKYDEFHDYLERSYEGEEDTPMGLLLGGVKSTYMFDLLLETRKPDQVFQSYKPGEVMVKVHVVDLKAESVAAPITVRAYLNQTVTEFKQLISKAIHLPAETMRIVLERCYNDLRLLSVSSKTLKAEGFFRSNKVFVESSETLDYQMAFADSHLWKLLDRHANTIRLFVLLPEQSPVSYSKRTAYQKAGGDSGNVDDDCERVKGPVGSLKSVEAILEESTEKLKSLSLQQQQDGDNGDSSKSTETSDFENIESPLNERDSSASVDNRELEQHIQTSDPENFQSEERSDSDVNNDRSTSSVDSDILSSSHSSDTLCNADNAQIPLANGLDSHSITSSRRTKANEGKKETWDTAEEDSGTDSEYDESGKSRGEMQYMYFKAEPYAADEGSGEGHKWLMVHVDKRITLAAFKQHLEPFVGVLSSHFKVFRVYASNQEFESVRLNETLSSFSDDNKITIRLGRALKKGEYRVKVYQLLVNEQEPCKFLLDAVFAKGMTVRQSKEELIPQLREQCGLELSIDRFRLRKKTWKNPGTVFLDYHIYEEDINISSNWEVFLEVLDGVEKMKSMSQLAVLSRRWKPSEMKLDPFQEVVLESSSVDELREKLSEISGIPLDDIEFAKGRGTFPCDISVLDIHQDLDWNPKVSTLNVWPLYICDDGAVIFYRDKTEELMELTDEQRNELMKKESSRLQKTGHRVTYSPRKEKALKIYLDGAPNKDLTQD
Outline: as §1

USP48 = target: T3, USP48 (UniProt Q86UV5)
T3 sequence (whole entry): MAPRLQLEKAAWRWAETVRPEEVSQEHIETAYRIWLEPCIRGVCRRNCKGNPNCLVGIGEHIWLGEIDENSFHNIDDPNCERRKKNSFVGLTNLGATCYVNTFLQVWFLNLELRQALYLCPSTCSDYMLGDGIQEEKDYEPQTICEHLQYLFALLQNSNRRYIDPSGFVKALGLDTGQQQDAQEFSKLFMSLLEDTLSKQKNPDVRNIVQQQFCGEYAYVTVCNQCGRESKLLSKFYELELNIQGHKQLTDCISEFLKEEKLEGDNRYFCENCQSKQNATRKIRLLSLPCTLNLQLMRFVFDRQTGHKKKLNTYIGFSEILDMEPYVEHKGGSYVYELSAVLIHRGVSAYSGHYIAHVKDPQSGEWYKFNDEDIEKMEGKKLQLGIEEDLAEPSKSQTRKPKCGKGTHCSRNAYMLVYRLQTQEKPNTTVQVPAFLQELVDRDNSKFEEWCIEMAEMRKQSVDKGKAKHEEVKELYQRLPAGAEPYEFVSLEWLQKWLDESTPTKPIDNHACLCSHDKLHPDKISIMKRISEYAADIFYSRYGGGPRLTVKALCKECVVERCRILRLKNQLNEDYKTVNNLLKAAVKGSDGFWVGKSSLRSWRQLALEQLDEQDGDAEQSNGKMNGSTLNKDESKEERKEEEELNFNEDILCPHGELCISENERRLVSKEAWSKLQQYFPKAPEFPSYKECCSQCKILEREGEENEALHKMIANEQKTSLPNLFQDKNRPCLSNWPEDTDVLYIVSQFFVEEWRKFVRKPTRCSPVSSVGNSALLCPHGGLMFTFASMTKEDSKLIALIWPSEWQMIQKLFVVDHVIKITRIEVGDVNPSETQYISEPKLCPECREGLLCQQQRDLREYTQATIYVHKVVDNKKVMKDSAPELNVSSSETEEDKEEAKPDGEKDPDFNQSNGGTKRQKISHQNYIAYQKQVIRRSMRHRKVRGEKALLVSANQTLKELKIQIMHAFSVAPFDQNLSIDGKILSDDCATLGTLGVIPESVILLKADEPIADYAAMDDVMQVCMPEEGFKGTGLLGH
Outline: as §1

USP5 = target: T4, USP5 (UniProt P45974)
T4 sequence (whole entry): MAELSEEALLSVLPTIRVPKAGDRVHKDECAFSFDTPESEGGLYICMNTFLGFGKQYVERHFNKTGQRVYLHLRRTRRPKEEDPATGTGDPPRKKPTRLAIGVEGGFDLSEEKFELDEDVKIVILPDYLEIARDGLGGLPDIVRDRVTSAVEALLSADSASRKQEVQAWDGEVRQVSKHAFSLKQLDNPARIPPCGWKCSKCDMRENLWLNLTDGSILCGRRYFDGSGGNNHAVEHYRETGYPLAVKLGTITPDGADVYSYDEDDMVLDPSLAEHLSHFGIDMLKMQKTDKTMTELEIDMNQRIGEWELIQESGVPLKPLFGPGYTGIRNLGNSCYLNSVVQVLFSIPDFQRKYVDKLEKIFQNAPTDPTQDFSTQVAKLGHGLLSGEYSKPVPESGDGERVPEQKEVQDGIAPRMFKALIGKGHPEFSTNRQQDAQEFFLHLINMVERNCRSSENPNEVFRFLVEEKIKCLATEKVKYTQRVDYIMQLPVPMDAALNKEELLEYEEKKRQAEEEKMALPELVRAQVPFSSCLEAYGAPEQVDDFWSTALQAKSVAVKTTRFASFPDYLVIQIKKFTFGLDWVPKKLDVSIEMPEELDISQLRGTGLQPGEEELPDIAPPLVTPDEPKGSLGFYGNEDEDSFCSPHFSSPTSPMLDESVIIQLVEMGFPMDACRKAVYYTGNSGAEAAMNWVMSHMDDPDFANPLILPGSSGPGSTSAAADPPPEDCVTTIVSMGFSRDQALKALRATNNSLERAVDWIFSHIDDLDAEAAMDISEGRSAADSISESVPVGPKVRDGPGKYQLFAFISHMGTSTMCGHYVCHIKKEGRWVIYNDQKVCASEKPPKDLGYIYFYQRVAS
Outline: as §1

USP54 = USP54 (UniProt Q70EL1)
Outline: as §1

USP7 = USP7 (UniProt Q93009)
Sequence of USP7 (Q93009 whole entry, looked up): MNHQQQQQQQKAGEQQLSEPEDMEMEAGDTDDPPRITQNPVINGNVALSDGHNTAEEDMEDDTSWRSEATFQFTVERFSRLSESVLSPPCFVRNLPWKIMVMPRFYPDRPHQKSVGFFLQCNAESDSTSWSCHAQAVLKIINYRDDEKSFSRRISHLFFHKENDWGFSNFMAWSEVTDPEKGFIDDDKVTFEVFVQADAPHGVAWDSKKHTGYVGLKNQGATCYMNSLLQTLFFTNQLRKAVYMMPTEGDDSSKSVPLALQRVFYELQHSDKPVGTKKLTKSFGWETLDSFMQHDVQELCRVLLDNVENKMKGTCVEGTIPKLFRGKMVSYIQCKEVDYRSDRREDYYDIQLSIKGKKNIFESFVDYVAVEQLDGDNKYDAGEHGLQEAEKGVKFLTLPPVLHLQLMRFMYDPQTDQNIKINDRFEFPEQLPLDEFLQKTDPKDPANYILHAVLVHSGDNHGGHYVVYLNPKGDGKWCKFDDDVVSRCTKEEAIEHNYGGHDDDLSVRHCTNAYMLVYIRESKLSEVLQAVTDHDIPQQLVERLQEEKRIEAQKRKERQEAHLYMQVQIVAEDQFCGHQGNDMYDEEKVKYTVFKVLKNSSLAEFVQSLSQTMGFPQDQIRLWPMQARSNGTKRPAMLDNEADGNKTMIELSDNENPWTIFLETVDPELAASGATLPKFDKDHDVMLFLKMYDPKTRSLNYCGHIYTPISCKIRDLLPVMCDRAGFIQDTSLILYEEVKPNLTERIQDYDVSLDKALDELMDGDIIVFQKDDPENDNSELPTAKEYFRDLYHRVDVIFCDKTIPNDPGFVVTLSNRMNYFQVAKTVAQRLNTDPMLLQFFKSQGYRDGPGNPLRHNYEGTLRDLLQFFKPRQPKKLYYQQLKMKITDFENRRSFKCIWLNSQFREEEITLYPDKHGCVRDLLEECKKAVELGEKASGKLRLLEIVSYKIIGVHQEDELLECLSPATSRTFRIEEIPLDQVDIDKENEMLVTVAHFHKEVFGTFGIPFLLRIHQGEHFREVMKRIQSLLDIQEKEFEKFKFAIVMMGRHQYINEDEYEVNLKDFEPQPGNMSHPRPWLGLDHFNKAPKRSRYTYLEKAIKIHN
Outline: as §1

USP8 = target: T5, USP8 (UniProt P40818)
T5 sequence (whole entry): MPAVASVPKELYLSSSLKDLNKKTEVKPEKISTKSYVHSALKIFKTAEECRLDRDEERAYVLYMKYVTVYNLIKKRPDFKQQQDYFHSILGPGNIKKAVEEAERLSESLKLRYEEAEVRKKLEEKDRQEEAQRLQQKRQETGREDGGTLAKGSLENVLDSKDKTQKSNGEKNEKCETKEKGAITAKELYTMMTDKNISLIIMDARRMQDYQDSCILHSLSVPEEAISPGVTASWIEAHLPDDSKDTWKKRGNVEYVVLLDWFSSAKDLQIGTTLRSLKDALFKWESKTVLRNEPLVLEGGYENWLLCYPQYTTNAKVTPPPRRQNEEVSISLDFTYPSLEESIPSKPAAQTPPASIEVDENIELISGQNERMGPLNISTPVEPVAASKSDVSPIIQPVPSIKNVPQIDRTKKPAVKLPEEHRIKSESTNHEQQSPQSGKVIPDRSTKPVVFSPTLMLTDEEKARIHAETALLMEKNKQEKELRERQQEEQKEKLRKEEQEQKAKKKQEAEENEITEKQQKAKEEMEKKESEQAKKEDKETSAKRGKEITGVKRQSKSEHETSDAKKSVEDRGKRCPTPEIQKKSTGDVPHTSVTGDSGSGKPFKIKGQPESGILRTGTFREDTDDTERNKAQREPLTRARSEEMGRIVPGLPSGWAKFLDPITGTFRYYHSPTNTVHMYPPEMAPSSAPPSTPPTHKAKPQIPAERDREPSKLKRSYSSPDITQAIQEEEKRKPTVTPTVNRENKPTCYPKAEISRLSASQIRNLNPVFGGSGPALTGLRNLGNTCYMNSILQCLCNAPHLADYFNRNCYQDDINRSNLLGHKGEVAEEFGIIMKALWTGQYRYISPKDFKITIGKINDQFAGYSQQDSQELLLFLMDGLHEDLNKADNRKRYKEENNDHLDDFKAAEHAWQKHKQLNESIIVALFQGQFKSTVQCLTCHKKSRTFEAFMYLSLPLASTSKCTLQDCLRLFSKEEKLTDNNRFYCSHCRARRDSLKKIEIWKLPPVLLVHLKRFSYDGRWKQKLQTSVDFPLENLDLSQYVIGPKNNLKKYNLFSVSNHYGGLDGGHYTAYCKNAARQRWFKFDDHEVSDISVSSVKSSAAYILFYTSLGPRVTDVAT
Outline: as §1

USP9X = USP9X (UniProt Q93008)
Sequence of USP9X (Q93008 whole entry): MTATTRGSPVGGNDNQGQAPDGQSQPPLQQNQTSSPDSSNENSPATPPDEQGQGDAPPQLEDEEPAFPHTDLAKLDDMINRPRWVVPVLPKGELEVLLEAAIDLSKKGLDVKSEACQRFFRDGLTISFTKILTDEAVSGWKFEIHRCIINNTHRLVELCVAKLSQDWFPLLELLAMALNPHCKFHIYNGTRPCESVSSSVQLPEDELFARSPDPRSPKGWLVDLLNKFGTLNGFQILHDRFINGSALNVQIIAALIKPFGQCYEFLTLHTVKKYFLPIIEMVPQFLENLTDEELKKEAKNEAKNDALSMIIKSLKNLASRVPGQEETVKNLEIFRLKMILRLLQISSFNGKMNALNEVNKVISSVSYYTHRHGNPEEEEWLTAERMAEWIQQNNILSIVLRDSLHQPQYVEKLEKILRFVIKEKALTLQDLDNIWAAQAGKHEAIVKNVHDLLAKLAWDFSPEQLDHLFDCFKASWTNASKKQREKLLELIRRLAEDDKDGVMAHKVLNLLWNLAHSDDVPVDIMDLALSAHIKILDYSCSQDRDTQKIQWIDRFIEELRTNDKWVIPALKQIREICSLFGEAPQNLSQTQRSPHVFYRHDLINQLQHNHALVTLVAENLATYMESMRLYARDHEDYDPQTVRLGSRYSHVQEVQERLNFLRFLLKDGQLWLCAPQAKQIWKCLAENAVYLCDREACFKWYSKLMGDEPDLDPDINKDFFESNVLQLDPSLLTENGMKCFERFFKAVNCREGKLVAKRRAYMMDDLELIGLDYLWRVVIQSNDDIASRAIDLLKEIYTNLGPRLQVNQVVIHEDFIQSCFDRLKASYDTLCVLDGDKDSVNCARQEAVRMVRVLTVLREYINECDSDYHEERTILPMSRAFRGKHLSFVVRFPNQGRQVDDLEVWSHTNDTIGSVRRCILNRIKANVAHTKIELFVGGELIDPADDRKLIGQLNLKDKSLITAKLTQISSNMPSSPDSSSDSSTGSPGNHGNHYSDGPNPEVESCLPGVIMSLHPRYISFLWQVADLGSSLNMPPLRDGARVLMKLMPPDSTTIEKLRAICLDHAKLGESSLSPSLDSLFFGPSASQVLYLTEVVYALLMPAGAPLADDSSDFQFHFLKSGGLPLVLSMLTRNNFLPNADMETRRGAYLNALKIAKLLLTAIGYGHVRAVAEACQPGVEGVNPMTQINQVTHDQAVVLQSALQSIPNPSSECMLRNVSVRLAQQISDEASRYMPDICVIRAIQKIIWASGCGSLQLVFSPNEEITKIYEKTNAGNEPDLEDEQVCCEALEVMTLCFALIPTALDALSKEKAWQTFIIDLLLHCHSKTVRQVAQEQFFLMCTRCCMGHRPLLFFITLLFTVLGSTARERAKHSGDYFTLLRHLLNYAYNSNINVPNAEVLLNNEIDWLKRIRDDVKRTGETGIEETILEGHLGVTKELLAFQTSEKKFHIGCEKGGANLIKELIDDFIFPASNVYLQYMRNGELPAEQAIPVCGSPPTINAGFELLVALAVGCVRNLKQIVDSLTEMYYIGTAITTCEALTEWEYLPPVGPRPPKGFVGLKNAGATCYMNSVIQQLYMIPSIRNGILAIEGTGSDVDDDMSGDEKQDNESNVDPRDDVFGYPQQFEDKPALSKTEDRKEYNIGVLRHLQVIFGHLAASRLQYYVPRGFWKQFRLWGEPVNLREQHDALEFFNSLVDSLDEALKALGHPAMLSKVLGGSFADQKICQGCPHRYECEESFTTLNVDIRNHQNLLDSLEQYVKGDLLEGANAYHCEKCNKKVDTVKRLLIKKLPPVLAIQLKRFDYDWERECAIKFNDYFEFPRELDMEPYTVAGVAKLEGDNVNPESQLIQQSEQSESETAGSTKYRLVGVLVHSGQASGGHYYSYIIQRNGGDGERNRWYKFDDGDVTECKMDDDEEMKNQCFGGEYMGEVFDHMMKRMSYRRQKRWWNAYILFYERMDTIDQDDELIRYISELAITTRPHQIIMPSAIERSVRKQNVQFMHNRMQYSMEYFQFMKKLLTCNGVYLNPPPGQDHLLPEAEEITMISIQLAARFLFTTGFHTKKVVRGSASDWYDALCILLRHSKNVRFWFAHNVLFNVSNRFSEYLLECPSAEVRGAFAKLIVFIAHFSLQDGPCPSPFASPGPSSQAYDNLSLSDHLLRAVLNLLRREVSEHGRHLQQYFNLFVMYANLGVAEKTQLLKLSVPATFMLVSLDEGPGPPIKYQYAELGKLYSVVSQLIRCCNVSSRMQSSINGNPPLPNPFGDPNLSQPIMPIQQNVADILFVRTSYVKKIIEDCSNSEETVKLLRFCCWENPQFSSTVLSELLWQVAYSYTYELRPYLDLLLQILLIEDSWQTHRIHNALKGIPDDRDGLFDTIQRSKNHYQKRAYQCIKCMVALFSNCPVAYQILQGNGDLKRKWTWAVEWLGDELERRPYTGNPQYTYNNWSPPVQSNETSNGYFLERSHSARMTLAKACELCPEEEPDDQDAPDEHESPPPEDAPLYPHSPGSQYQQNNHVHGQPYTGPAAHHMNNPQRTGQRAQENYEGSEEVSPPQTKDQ
Outline: as §1

UniProt O00487 = target: UniProt O00487
Sequence of UniProt O00487 (O00487 whole entry): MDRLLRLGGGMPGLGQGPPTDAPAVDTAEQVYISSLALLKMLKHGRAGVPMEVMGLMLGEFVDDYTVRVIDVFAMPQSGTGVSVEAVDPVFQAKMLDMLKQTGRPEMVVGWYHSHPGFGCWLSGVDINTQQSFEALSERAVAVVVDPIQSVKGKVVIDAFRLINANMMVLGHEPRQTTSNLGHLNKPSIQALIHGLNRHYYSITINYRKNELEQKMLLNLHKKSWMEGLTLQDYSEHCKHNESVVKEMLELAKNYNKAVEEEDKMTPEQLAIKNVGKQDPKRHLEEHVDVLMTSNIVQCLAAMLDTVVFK
Outline: as §1

Measured: log2 ratio of Biotin-Ahx-Ub-VS probe labelling

CCC(NC(=O)CCl)c1ccc(Cl)cc1 (stereo not given)
inactive: USP42 0.358 | USP46 -0.00255 | USP47 -0.558 | USP48 -0.293 | USP5 0.0661 | USP54 0.671 | USP7 -0.195 | USP8 -0.0586 | USP9X -0.112 | UniProt O00487 0.0429
